Consider 96 compounds from PubChem BioAssay AID1259422 (The Scripps Research Institute Molecular Screening Center, 2018).

In all, about 640,000 compounds went through this assay and about 9,300 (1.5%) were called active. The sample as a whole holds a higher share of actives than the screen did. A number with no mark means an inactive call. No stated cut-off is given here; in the data, active means inhibition above about 32%; inactive means the rest.

The assay can be described thus: TEAD-YAP interaction inhibition, primary screen, TEAD-YAP interaction inhibitor project, luminescence, HEK-TIYL cells (AID 1259422).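 Further: 0% = median of test compound wells and 100% = reference inhibitor wells.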 The conditions noted are these: TEAD-Gal4/YAP UAS-luciferase luminescence, at 9.12 µM, hits give high values.
Turning to `CCOc1ccc(C(NC(=O)c2cc(OC)c(OC)c(OC)c2)c2cc(Cl)c3cccnc3c2O)cc1` (stereo unspecified), the inhibition was 9.91%.

For the compound `NS(=O)(=O)c1ccc(CCNC(=S)Nc2ccccc2F)cc1`, the inhibition was 0.39%.

On to `COc1cccc(NC(=S)NC(=O)CC(C)C)c1`, for which the inhibition was -50%.

With `CC(C)CC(NC(=O)C(Cc1ccccc1)NC(=O)OC(C)(C)C)C(=O)O` (stereo unspecified), the inhibition is 1.85%.

In the case of `OCCNc1ncnc2c1cnn2-c1ccccc1`, the inhibition is -28.4%.

In the case of `OC1CCN(c2ccnc3c(-c4ccoc4)cnn23)CC1`, the inhibition was -22.8%.

With `COc1cc(Nc2cc(C(=O)NCc3nc4ccccc4[nH]3)ccn2)cc(OC)c1OC`, the inhibition was 2.93%.

For the compound `COc1ccc([N+](=O)[O-])cc1NC(=O)c1cnc(N2CCN(c3ncccn3)CC2)c2ccccc12`, the inhibition is 36.3% (active).

With `Cc1nc(NC(=O)c2ccc3c(c2)CCCC3)sc1C`, the inhibition is 53.4% (active).

With `CCCCNc1ncnc2c1[nH]c1ccc(F)cc12`, the inhibition was 42.6% (active).

With `CC1=C(C(=O)Nc2cccc(Cl)c2)C(c2ccc([N+](=O)[O-])cc2)NC(=O)N1` (stereo unspecified), the inhibition is -2.46%.

Consider `Cc1ncc(-c2ccc(F)cc2)c(C2CCCN(CCO)C2)n1` (stereo unspecified), for which the inhibition is -9.4%.

Take `CN1CCN(c2ccc(NC(=O)c3cc(Br)cc(Br)c3O)cc2Cl)CC1`: the inhibition is 68% (active).

For the compound `COc1ccccc1-c1cc(C(F)(F)F)nc(S(=O)(=O)CCCC(=O)Nc2sc(C(N)=O)c(C)c2C(=O)OC(C)C)n1`, the inhibition was -2.08%.

On to `COCCCNC(=O)/C(C#N)=C/c1ccc(-c2cccc(Cl)c2Cl)o1`, for which the inhibition is 1.01%.

On to `CCOc1ccc2c(=O)c(-c3ccc4c(c3)OCCCO4)c(C)oc2c1`, for which the inhibition is -7.66%.

`COc1ccccc1CN1CCC2(CCC(CNC(=O)C(C)C)O2)CC1` (stereo unspecified): the inhibition was -13.5%.

In the case of `COc1ccc(NS(=O)(=O)c2cc(NC(=O)CCCNC(N)=O)ccc2OC)cc1`, the inhibition was 5.83%.

As for `CN1C(=O)C(O)=C(c2ccccc2)S1(=O)=O`, the inhibition is 5.68%.

Turning to `N#Cc1ccc(-c2csc(NC(=O)c3cc([N+](=O)[O-])ccc3Cl)n2)cc1`, the inhibition was 14%.

Consider `NC(=O)COC(=O)c1cccc(S(=O)(=O)NCc2ccccc2)c1`, for which the inhibition was -3.84%.

Regarding `CCOc1ccccc1C1CC(=O)NC2=C1C(=O)CC(c1ccccc1Cl)C2` (stereo unspecified), the inhibition is 36.2% (active).

As to `CCOC(=O)C1=C(c2ccccc2)N=c2s/c(=C\c3ccc4c(c3)OCO4)c(=O)n2C1c1ccc(OC)c(OC)c1` (stereo unspecified), the inhibition is 6.04%.

In the case of `O=C(Nc1cccc(O)c1)c1cccnc1`, the inhibition is 24.2%.

In the case of `C/C(=N\NC(=O)c1cccc(Br)c1)c1cc2ccc(O)cc2oc1=O`, the inhibition is -10.3%.

As to `CCOc1ccccc1C(=O)NCc1ccc2c(c1)cc(C)n2C`, the inhibition is 51.1% (active).

`CCc1c(C(=O)N2CCN(c3cccc(Cl)c3)CC2)[nH]c(C)c1C(C)=O`: the inhibition was 52.2% (active).

For `CC(=O)N1c2ccc(NC(=O)c3ccccc3)cc2C(C)(c2ccc(C)cc2)CC1(C)C` (stereo unspecified), the inhibition is 13.9%.

For the compound `Cc1noc(C)c1NC(=O)N1CCC2(CC1)OCc1ccccc1O2`, the inhibition is -5.79%.

For the compound `Cc1nc(NC(=O)c2cc(Br)ccc2Cl)sc1C`, the inhibition was -57.6%.

Consider `COc1ccccc1N1CCN(CC(O)COc2ccc(C#N)cc2)CC1` (stereo unspecified), for which the inhibition was 0.33%.

As to `c1ccc(Nc2nc(N3CCOCC3)c3ccccc3n2)cc1`, the inhibition was 33.6% (active).

Take `N#Cc1ccsc1NC(=O)COC(=O)CC12CC3CC(CC(C3)C1)C2`: the inhibition was -33.5%.

For the compound `N=C1C(c2nc3ccccc3s2)=C(O)CN1c1cccc(F)c1`, the inhibition is 31.9% (active).

For `COc1cccc(/C=C/C(=O)c2ccc3c(c2)OCCO3)c1`, the inhibition was -34.3%.

Regarding `CCOc1ccc(NC(=O)c2ccc(C#N)cc2F)cc1`, the inhibition was -9.3%.

For the compound `CNC(=O)c1ccccc1Nc1cc(NC(=O)Cc2ccc([N+](=O)[O-])cc2)ncc1C(F)(F)F`, the inhibition was 78.8% (active).

With `COc1cc2nc(NCc3ccc4c(c3)OCO4)nc(N)c2cc1OC`, the inhibition is 8.22%.

Take `COC(=O)c1cc(OC)c(OC)cc1NC(=O)c1cc2ccccc2oc1=O`: the inhibition was -9.56%.

Take `O=C(CSc1nnc2ncccn12)N1CCCc2ccccc21`: the inhibition was -3.81%.

`O=C(NCCOc1ccccc1)c1cc(NC2CCN(Cc3ccccc3)CC2)nc2ccccc12`: the inhibition was 10.3%.

Consider `CCN(CC)C(=O)C1CCCN(c2nc(NCCN(C(C)C)C(C)C)c3ncn(-c4ccsc4)c3n2)C1` (stereo unspecified), for which the inhibition is 36.7% (active).

As for `CCCCCNC(=O)c1cc(C)nc2ccccc12`, the inhibition was 2.15%.

In the case of `Cc1ccc(CC(=O)O/N=C(\N)c2ccc(Br)cc2)cc1`, the inhibition was -13%.

Consider `COc1ccccc1-n1nc(C(=O)N2CCN(c3ccccc3)CC2)c2ccccc2c1=O`, for which the inhibition is 0.45%.

On to `Cc1ncsc1C(=O)N1CCC(c2c(S(C)(=O)=O)cnc3ncnn23)CC1`, for which the inhibition was 11.5%.

On to `O=[N+]([O-])c1ccc(OCc2nnc(SCCN3CCOCC3)n2-c2ccccc2)cc1`, for which the inhibition was 3.41%.

As to `COc1ccc(CCNc2nc3ccc(C)cc3n3cnnc23)cc1OC`, the inhibition is -9.92%.

As to `COC(=O)CNC(=O)CC1C(=O)NCCN1Cc1ccc(F)cc1` (stereo unspecified), the inhibition was -2%.

As for `N#Cc1ccccc1S(=O)(=O)Nc1ccc(Cl)cc1`, the inhibition was 7.64%.

Regarding `O=C(COc1ccc(Cl)c(Cl)c1)NC(Cc1ccccc1)C(=O)O` (stereo unspecified), the inhibition is 9.8%.

For `O=C(Cn1cnc2ccccc2c1=O)NCc1ccccc1`, the inhibition was 2.51%.

`O=C1NC2(CCN(C(=O)c3cccc4cccnc34)CC2)Nc2ccc(Cl)cc21`: the inhibition was 77.2% (active).

Consider `CC(C)(O)C#CC(O)c1cccc([N+](=O)[O-])c1` (stereo unspecified), for which the inhibition was -0.86%.

For the compound `CC/C(=N/Nc1nnc2c(n1)[nH]c1ccccc12)c1ccccc1`, the inhibition was 0.16%.

As to `Cc1ccc(C)c(C(=O)NCc2nc(-c3ccccc3)no2)c1`, the inhibition was 9.38%.

Turning to `COc1cc(NC(=O)c2sc3ncn(Cc4ccccc4Cl)c(=O)c3c2C)cc(OC)c1OC`, the inhibition was 0.99%.

In the case of `COC(=O)C1=C(C)NC(=O)/C1=C\c1cccc(OCc2ccccc2)c1`, the inhibition is -0.2%.

On to `CCOc1cc(/C=C(\C#N)c2nc(-c3cccs3)c(NC(C)=O)s2)ccc1O`, for which the inhibition is 41.9% (active).

In the case of `Cc1ccc(/C=C2\SC(=S)N(c3cccc(O)c3)C2=O)o1`, the inhibition was -1.97%.

`Cc1ccc(C)c2nc(SCC(=O)N3CC(=O)Nc4ccccc43)c(C#N)cc12`: the inhibition is -2.34%.

With `CCOc1ccc(/C(O)=C2/C(=O)C(=O)N(CCN(CC)CC)C2c2ccc(F)cc2)cc1C` (stereo unspecified), the inhibition was -0.51%.

In the case of `N=C1S/C(=C/c2ccc(-c3cc(Cl)ccc3[N+](=O)[O-])o2)C(=O)N1c1nonc1N`, the inhibition was 5.95%.

For the compound `O=C(Nc1ccc2[nH]ncc2c1)c1cccnc1OC1CCCN(Cc2ccccc2)C1` (stereo unspecified), the inhibition is -3.88%.

Turning to `Nc1c(C(=O)NCc2ccccc2)nnn1Cc1cccc(Cl)c1`, the inhibition is 37% (active).

`O=C(NCCc1ccsc1)Nc1ccccc1F`: the inhibition is -29.3%.

Turning to `Oc1ccc(/C=N/Nc2ncc(F)c(N3CCOCC3)n2)c(O)c1`, the inhibition is 58.7% (active).

`O=[N+]([O-])/C=C\c1ccc(N2CCCCC2)cc1`: the inhibition is 31.3%.

In the case of `Cc1ncc(-c2ccncn2)c(-c2ccc(C(F)(F)F)nc2)n1`, the inhibition is 6.09%.

Consider `Cc1ccnc(NC(c2ccc(O)cc2)c2ccc3ccc(C)nc3c2O)c1` (stereo unspecified), for which the inhibition was -16.1%.

`CC(C)(C)c1ccc(OCC(=O)Nc2cc([N+](=O)[O-])ccc2O)cc1`: the inhibition was 77.8% (active).

On to `O=C(NCCc1ccc(O)cc1)c1csc(Nc2ccc3ncccc3c2)n1`, for which the inhibition is -1.97%.

As to `O=C(Nc1ccc(Cl)c(Cl)c1)c1ccc(C(=O)Nc2ccc(Cl)c(Cl)c2)cc1`, the inhibition is -3.3%.

For `CCN(CC)c1ccc2cc(-c3nnc(Nc4ccccc4F)s3)c(=O)oc2c1`, the inhibition is 2.05%.

As to `COc1ccc(N2C(=O)CSC2c2ccc(C)cc2)cc1` (stereo unspecified), the inhibition was 1.91%.

As to `COc1ccc(C)cc1S(=O)(=O)N1CCN(C)CC1`, the inhibition was 13.6%.

As for `Cc1nc(C)c(-c2csc(Nc3ccc(Br)cc3)n2)s1`, the inhibition is 52.5% (active).

Consider `CN1C(N)=NC(=O)/C1=C\c1ccc2c(c1)OCO2`, for which the inhibition was -15%.

For the compound `CCOc1ccc(-c2n[nH]c3c2C(c2ccccc2OC)NC3=O)cc1` (stereo unspecified), the inhibition is 18.1%.

Take `CCC(/C=C1\Sc2ccc(-c3ccccc3)cc2N1CC)=C\c1sc2ccc3ccccc3c2[n+]1CC`: the inhibition is 21.8%.

For the compound `O=C(Nc1ccccc1C(F)(F)F)c1cc(S(=O)(=O)NC2CCCC2)ccc1F`, the inhibition was 1.13%.

Regarding `Cc1cc(C(=O)Nc2ccccc2C(F)(F)F)ccc1[N+](=O)[O-]`, the inhibition was -8.76%.

Regarding `CC(NC(=O)CCc1ccccc1)c1nnc2n1CCN(Cc1cccc(F)c1F)CC2` (stereo unspecified), the inhibition was -34.9%.

For the compound `c1ccc(N2CCN(c3nc(NCc4nc5ccccc5[nH]4)c4ncn(-c5ccsc5)c4n3)CC2)nc1`, the inhibition is 68% (active).

As to `CCCCOC(=O)c1cc(-c2ccc(OC)cc2)nc2ccc(Br)cc12`, the inhibition was 0.12%.

Turning to `Nc1c(C(=O)c2ccccc2)sc2nc3c(cc12)CCCCC3`, the inhibition is 72.9% (active).

Regarding `COc1ccc(CNCc2cc(-c3ccccc3)cn3nnnc23)cc1`, the inhibition was 16%.

As for `CC(C)(C)NC(=O)c1cccc(S(=O)(=O)N2CCN(c3ccc(F)cc3)CC2)c1`, the inhibition was 3.68%.

Regarding `CCC(CC)NS(=O)(=O)c1ccccc1[N+](=O)[O-]`, the inhibition was 12.2%.

`Ic1ccc2ncnc(NCc3ccco3)c2c1`: the inhibition was 15.7%.

Take `COC(=O)C1=C(C)NC2=C(C(=O)CC(c3cccs3)C2)C1c1cccc(OCc2ccccc2)c1` (stereo unspecified): the inhibition was 15.8%.

As to `Cc1cc(=O)oc2c(/C=N\NC(=O)c3ccc(Br)cc3)c(O)ccc12`, the inhibition is 5.44%.

In the case of `Cc1ccccc1-n1c(=S)sc2c(=O)n(-c3ccccc3)c(SCc3cccc([N+](=O)[O-])c3)nc21`, the inhibition was -6.72%.

As to `CCOc1ccc(O)c(/C=N/NC(=O)CNc2ccc3ccccc3c2)c1`, the inhibition is -7.17%.

In the case of `COc1ccc(OC)c(NC(=O)CN2CCC(n3c(C)nc4cc(F)ccc43)CC2)c1`, the inhibition is -30.9%.

As to `COc1cc(C2Nc3ccccc3NC3=C2C(=O)CC(c2ccccc2Cl)C3)cc(Cl)c1O` (stereo unspecified), the inhibition is 54.8% (active).
